The sequences below were run on VDR:RXRa (NR concentration 270 nM, RXRa partner concentration 90 nM) (assay: PBM binding z-score (relative to random genomic background probes); higher = stronger binding; sequences stand for … in GC…GCGATTGACAGCGTAGAATGAAGG).
Procedure: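 Protein-binding microarray (Agilent 4x180K custom design, double-stranded 60-nt probes: 5' GC cap, 34-nt variable region, 24-nt constant primer region; full probe sequence given). Purified or IVT nuclear receptor:RXRα heterodimers (3:1 NR:RXRα, mostly 270:90 nM) or homodimers were incubated for 1 h in PBS with 2% milk and no ligand, then detected with Alexa488 antibodies. Fluorescence from o1-orientation probes (~5 replicates averaged) was converted to z-scores against 500 random hg19 background probes. Variable regions are seed direct-repeat (DR0–DR5) sites, all their single-nucleotide variants and half-site ablations.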

Compared with GCATATAGGTAGTACAAGGTGAAAGTCCGATTGT, AGATTGAGGTTATACGTAGATCAGGGAAGAAAGT is higher in PBM binding z-score: 0.154 for the first, 1.23 for the second.

Going from CCTACTTGGTCAAGGTCACACACGCTATAGGTAC to TCTATTTGTTGAAGGGCAACCGACGAGTCCGTTT, the PBM binding z-score falls from 3.97 to 1.19.

Compared with ATACCAAGGTGATCGTGAGGTCGTGGATACTAAC, CAAACTAGGTCAAGAGTTCAAAGTCCGCTTCCCG is higher in PBM binding z-score: 2.84 for the first, 6.21 for the second.

Going from CGTCCAGGGTCAAAGGTCAGTGAAGAGATGACGG to CGTCCTAGGTCAGCAGGTCAGTGAAAGCGACGTG, the PBM binding z-score falls from 6.53 to 2.07.

Compared with CAAACTACGTCACGAAAGGTCAAAGTCGAATGAC, TAGCCTAGGTCATGGGTCAGTATACCACGCGAAC is lower in PBM binding z-score: 4.91 for the first, 3.31 for the second.

Going from ATCTCTAGGTAAAGATAGTTCAGTTAATGCAAAT to CGCGAAAGGTCGGTTGAGGTGAGTATACGGATAA, the PBM binding z-score rises from 1.21 to 2.25.

First: GGAACAAGGGCATTCGAGTTGATAGCATGGCGAT
Second: CCTACTTGGCCATCAGGTCATTGATATCAACGTT
The PBM binding z-score of the first is higher: 3.12 for the first, 2.12 for the second.

First: GGAACGAGAGCAAGTTGATAGCAGAGTTTGATGG
Second: CCAACTAGGTCATCCAGGACAGTGAATACATTGA
The PBM binding z-score of the first is lower: -0.392 for the first, 4.58 for the second.

First: GCTAGCAGGCCATTTGGGTCATTCAATGACGGGC
Second: GGAACGAGGGCAAAGTTGAGAGCATCTGTCGACG
The PBM binding z-score of the first is higher: 1.56 for the first, 1.55 for the second.

Compared with CGAACGAGGGCATGAGTTGGTAGCAAATGCCGAT, ATATGTCGGTTACATCCGGGTCATTCAGGCTATG is higher in PBM binding z-score: 0.602 for the first, 3.53 for the second.

Compared with GCAGACTGGTGAAACGCAGGTAACTCAGGGTGGC, CAAACTAGATCACGAAAGGTCAAAGTCGAATGAC is higher in PBM binding z-score: -0.985 for the first, 4.79 for the second.

First: ACTATTAGATGACTTAGGGCAACCGATACGACGC
Second: AGAATGATGTTATTAAGATCAGGGAATTGCGGTC
The PBM binding z-score of the first is higher: 0.293 for the first, 0.0323 for the second.

Going from CGAACTAGGTTATCCAGGACAGTGAATACATTGA to GGAACGAGGGCAAGTTGATACCAGAGTTTGATGG, the PBM binding z-score falls from 1.57 to 1.1.

First: TCGAGTAGGTTACCAATGGAGCATTCAGCTTTCT
Second: TTACCAAGGTGAGCTGTGGTCGTTGATCCAACTC
The PBM binding z-score of the first is higher: -0.303 for the first, -0.311 for the second.

First: AATACAGGGTCATCGGAGGCCAGAGTACGCACAG
Second: ACTGTTAGTTGACTTAGGGCAACCGATACGACGC
The PBM binding z-score of the first is higher: 5.88 for the first, 0.59 for the second.

First: CAAACTAGGTCAGAGGTCAAAGTCGAGCCAACCA
Second: GCGCGGAGGACAAGGTCAGAGCTTTGTCCGTAGA
The PBM binding z-score of the first is higher: 6.04 for the first, 1.4 for the second.

Going from ATCTCTAGGTAACTAGTTCAGTGAAAGAGAGGAC to TCTTGTAGATCAAAAGTTAAGAAAGCCGAAGCCT, the PBM binding z-score rises from 0.369 to 0.386.

Compared with ACTATTAGTTGAGACGAGGGAAACCGATAGGTTG, GGAACGAGGGCAAAGTTGATAGTATCTGTCGACG is higher in PBM binding z-score: -0.364 for the first, 1.21 for the second.

Going from ACTGGGAGGACAAAGGTCAGAGCTACGCCAGTGA to AGAATAAGGTTATACGTAGATCAGGGAAGAAAGT, the PBM binding z-score falls from 3.73 to 1.04.

Going from GGAACGTGGGCATTCGAGTTGATAGCATGGCGAT to CCTACTGGGCCAAAAAGGTCATTGACGCCGATAA, the PBM binding z-score rises from -0.17 to 4.36.

From the supplement of paper PMC6555819
